Source: the supplement of paper PMC10646978
± gives the standard deviation.

Assays:
Settings in all cases: modulator concentration 10 µM
[1] = test system: RAW-Dual (murine macrophage reporter line); assay: NF-kB reporter (SEAP) activity fold change vs agonist alone; higher = enhanced NF-kB activity
Outline: (§1)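 RAW-Dual murine macrophage reporter cells were seeded at 50 000 per well in 384-well plates and pre-incubated 1 hour at 37 °C with compound pin-transferred to 10 μM final. After 1 hour, a PRR agonist was added and cells incubated overnight. Supernatant NF-κB (SEAP, QUANTI-Blue, 620 nm absorbance) and IRF (Lucia luciferase, QUANTI-Luc, luminescence) signals were divided by the mean agonist-only control on the same plate to give fold change. Two replicate plates were averaged, with errors by propagation.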

[2] = test system: RAW-Dual (murine macrophage reporter line); assay: IRF reporter (Lucia luciferase) activity fold change vs agonist alone; higher = enhanced IRF activity
Outline: as §1

[3] = test system: RAW-Dual (murine macrophage reporter line); assay: viability score (confluency relative to resting cells, overnight) (fraction); higher = more viable, active = viable (0.7 or more)
Outline: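 RAW-Dual macrophages in 384-well plates were exposed overnight to compound at 10 μM final. Confluency was imaged with IncuCyte, and two confluency masks were generated with IncuCyte software over all imaged wells. The viability score is confluency expressed relative to resting cells. Compounds were called viable if both masks exceeded 70% of resting cells.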

[4] = agonist: CpG ODN 1826 0.5 ug/mL

Row | Compound | NF-kB reporter [1, 4] | NF-kB reporter ([1]; agonist: LPS 0.1 ug/mL) | NF-kB reporter ([1]; agonist: MPLA […]) | IRF reporter ([2]; agonist: 3'3'-cGAMP 10 ug/mL) | IRF reporter ([2]; agonist: LPS 0.1 ug/mL) | IRF reporter ([2]; agonist: MPLA […]) | viability score [3]
1 | CC(=O)Oc1ccc2c(C)c(Cl)c(=O)oc2c1C | 1.14 ± 0.24 | 1.01 ± 0.08 | 0.96 ± 0.1 | 0.93 ± 0.024 | 1.25 ± 0.19 | 1.19 ± 0.16 | 1.01 (active)
2 | Cc1ccc(C(=O)NC2CCN(c3ccc4nncn4n3)C2)c(C)c1 (centres undefined) | 0.957 ± 0.13 | 1.02 ± 0.081 | 1.15 ± 0.15 | 1.03 ± 0.066 | 0.995 ± 0.18 | 0.935 ± 0.42 | 1 (active)
3 | COc1cccc2cc(C(=O)NCc3nn(C4CCCC4)c(=O)c4ccccc34)oc12 | 0.976 ± 0.053 | 1.1 ± 0.086 | 0.846 ± 0.096 | 0.827 ± 0.062 | 1.2 ± 0.24 | 0.848 ± 0.39 | 1.02 (active)
4 | COc1ccccc1-c1nnc(NC(=O)c2cc(C)nn2C)o1 | 1.08 ± 0.11 | 1 ± 0.079 | 1.01 ± 0.08 | 0.945 ± 0.034 | 0.965 ± 0.064 | 0.953 ± 0.17 | 0.998 (active)
5 | CCN1CC(CCN2CCOCC2)C(c2ccccc2)(c2ccccc2)C1=O.Cl.O (centres undefined) | 1 ± 0.15 | 1.19 ± 0.24 | 1.79 ± 0.72 | 0.919 ± 0.028 | 1.37 ± 0.43 | 1.03 ± 0.083 | 1 (active)
6 | NCCCC[C@H](N[C@@H](CCc1ccccc1)C(=O)O)C(=O)N1CCC[C@H]1C(=O)O | 1.01 ± 0.076 | 0.997 ± 0.097 | 0.97 ± 0.033 | 1.26 ± 0.25 | 0.999 ± 0.049 | 1.07 ± 0.17 | 0.996 (active)
7 | CS(=O)(=O)N(CC(=O)NCCSCc1cccc(Cl)c1)c1ccc(Cl)cc1 | 0.893 ± 0.093 | 0.962 ± 0.079 | 0.964 ± 0.044 | 0.904 ± 0.13 | 1.07 ± 0.062 | 0.902 ± 0.081 | 1 (active)
8 | O=C(NCCN1CCOCC1)c1ccccc1Br | 0.967 ± 0.081 | 1.13 ± 0.089 | 0.952 ± 0.035 | 1.02 ± 0.15 | 1.13 ± 0.12 | 0.897 ± 0.18 | 0.997 (active)
9 | COC(CNS(=O)(=O)c1ccccc1Br)c1ccc(C)s1 (centres undefined) | 1.04 ± 0.1 | 1.05 ± 0.095 | 1.13 ± 0.086 | 0.86 ± 0.082 | 0.965 ± 0.058 | 0.854 ± 0.098 | 0.997 (active)
10 | COc1ccc(NC(=O)c2cn(-c3cc(N4CCCCC4)ncn3)cn2)cc1F | 1.31 ± 0.074 | 1.13 ± 0.086 | 1.22 ± 0.035 | 1.52 ± 0.45 | 1.01 ± 0.1 | 1.23 ± 0.3 | 0.97 (active)
11 | Cc1cc(OCC(=O)Nc2ccccc2-c2ccccc2)ccc1Br | 0.776 ± 0.073 | 0.888 ± 0.06 | 0.972 ± 0.099 | 1.03 ± 0.048 | 1.47 ± 0.087 | 1.55 ± 0.13 | 0.997 (active)
12 | O=C(CN(CCc1ccccc1)S(=O)(=O)c1ccc(Cl)cc1)NCc1ccncc1 | 1.03 ± 0.19 | 0.976 ± 0.076 | 0.941 ± 0.12 | 0.954 ± 0.025 | 1.17 ± 0.11 | 1.16 ± 0.26 | 1.01 (active)
13 | CC[C@H](Nc1ncnc2[nH]cnc12)c1nc2cccc(F)c2c(=O)n1-c1ccccc1 | 1.18 ± 0.27 | 0.973 ± 0.11 | 1.04 ± 0.067 | 0.641 ± 0.023 | 0.763 ± 0.073 | 0.997 ± 0.18 | 0.964 (active)
14 | O=C(NCCN1CCN(c2ccc(Cl)cc2)CC1)c1cnccn1 | 0.974 ± 0.076 | 0.967 ± 0.086 | 1 ± 0.03 | 0.982 ± 0.049 | 1.01 ± 0.055 | 0.919 ± 0.097 | 0.998 (active)
15 | O=C(CCCN1CCN(c2ccccn2)CC1)c1ccc(F)cc1 | 0.595 ± 0.084 | 1.05 ± 0.1 | 0.952 ± 0.056 | 0.924 ± 0.12 | 1.37 ± 0.12 | 1.15 ± 0.12 | 0.977 (active)
16 | OCCN1CCN(CC/C=C2/c3ccccc3Sc3ccc(Cl)cc32)CC1 [Prestw-998] | 0.395 ± 0.067 | 0.914 ± 0.093 | 1.36 ± 0.26 | 0.303 ± 0.008 | 1.85 ± 0.3 | 2.43 ± 0.28 | 0.624 (inactive)
17 | CCC(=O)c1c(O)cc(O)cc1O | 1.03 ± 0.083 | 1.1 ± 0.055 | 1.04 ± 0.055 | 0.922 ± 0.056 | 0.946 ± 0.081 | 0.84 ± 0.071 | 0.999 (active)
18 | Cc1nc2n(c(=O)c1CCN1CCC(c3noc4cc(F)ccc34)CC1)CCCC2O (centres undefined) | 1.11 ± 0.27 | 1.14 ± 0.071 | 0.997 ± 0.11 | 0.902 ± 0.038 | 1.26 ± 0.14 | 1.14 ± 0.11 | 1 (active)
19 | c1ccc(CNc2nc(N3CCOCC3)nc(N3CCOCC3)n2)cc1 | 0.882 ± 0.24 | 0.947 ± 0.079 | 0.987 ± 0.081 | 0.758 ± 0.027 | 1.09 ± 0.12 | 1.24 ± 0.21 | 0.991 (active)
20 | COC(CNC(=O)c1cc2ccccc2[nH]1)c1ccc(Cl)s1 (centres undefined) | 0.989 ± 0.23 | 1.06 ± 0.081 | 1.12 ± 0.11 | 0.917 ± 0.045 | 1.26 ± 0.14 | 1.48 ± 0.19 | 0.882 (active)
21 | Brc1ccc2ncnc(NCc3ccco3)c2c1 | 0.856 ± 0.14 | 1.98 ± 0.16 | 2.54 ± 0.3 | 0.373 ± 0.021 | 0.647 ± 0.12 | 0.7 ± 0.12 | 0.996 (active)
22 | CC1=CC(=O)c2ccccc2C1=O | 2.29 ± 0.12 | 1.31 ± 0.11 | 1.81 ± 0.2 | 0.357 ± 0.023 | 3.57 ± 0.25 | 1.33 ± 0.4 | 0.0798 (inactive)
23 | N#CC[C@H](C1CCCC1)n1cc(-c2ncnc3[nH]ccc23)cn1 | 1.4 ± 0.11 | 0.341 ± 0.017 | 0.734 ± 0.074 | 0.269 ± 0.012 | 0.719 ± 0.063 | 0.764 ± 0.074 | 0.979 (active)
24 | CCOCCn1c(N2CCCN(C)CC2)nc2ccccc21 [Prestw-1274] | 0.77 ± 0.17 | 1.24 ± 0.17 | 1.03 ± 0.08 | 1.01 ± 0.027 | 1.19 ± 0.21 | 1.44 ± 0.15 | 0.996 (active)
25 | O=c1c(-n2ccnn2)c[nH]n1-c1cc(N2CCOCC2)ncn1 | 0.74 ± 0.2 | 0.846 ± 0.046 | 0.853 ± 0.054 | 0.878 ± 0.04 | 1.09 ± 0.26 | 1.09 ± 0.15 | 1 (active)
26 | COc1cc(Nc2ncc(F)c(Nc3ccc4c(n3)N(COP(=O)(O)O)C(=O)C(C)(C)O4)n2)cc(OC)c1OC | 0.724 ± 0.063 | 0.825 ± 0.072 | 1.12 ± 0.1 | 0.869 ± 0.098 | 1.18 ± 0.22 | 1.25 ± 0.35 | 0.931 (active)
27 | NC(=O)C1CCCc2c1[nH]c1ccc(Cl)cc21 (centres undefined) | 1.07 ± 0.15 | 1.1 ± 0.14 | 0.878 ± 0.05 | 0.959 ± 0.044 | 1.19 ± 0.25 | 1.24 ± 0.098 | 0.959 (active)
